# Source: PubChem BioAssay
# IDE act: activators of human insulin-degrading enzyme in cells | P14735 | HEK cells, FAbeta-B cleavage, fluorescence polarization; 0% vehicle, 100% cell-free pure enzyme wells | activation, % at 5.96 µM | hit rate 0.073% among 340,000;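 active = activation above the mean of all tested compounds plus 3 SD, set per screening campaign, cut at about 17% in these data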
# PKA-R2B act: activators of human PKA-R2B complex | P22694+P31323 | PKA-R2B holoenzyme dissociation, Cy5-IP20 fluorescence polarization; R2B truncated from residue 108, S112A mutant; 0% DMSO only, 100% 113 µM cGMP | activation, % at 11.4 µM | hit rate 0.079% among 340,000;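 active = activation above a cutoff set at the mean over all compounds plus 3 SD, cut at about 18% in these data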;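 note: higher means more holoenzyme dissociation and a rise in polarization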
# IDE inh: cellular human IDE inhibition. HEK cells, FAbetaB cleavage, fluorescence polarization. inhibition, % at 5.59 µM. hit rate 0.41% among 320,000;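 active = percent inhibition above the average of all tested compounds plus 3 SD, set per screening campaign, cut at about 16% in these data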;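 note: IDE supplied by intact live HEK cells; FP after avidin binding of uncleaved biotin substrate so inhibition keeps polarization high; 0% = DMSO wells and 100% = 60 µM reference IDE inhibitor Ii1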
# PKA-R1A activ: activators of PKA-R1A complex; P00514+P68181; PKA-R1A dissociation, Cy5-IP20 fluorescence polarization; scaled: DMSO 0%, 113 µM cGMP 100%; activation, % at 11.4 µM; hit rate 0.083% among 340,000;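 active = percent activation above the mean of all tested compounds plus 3 SD, cut at about 19% in these data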;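 note: higher means more PKAc released from R1A so a rise in polarization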
# eLon inh: inhibits E. coli Lon protease. P0A9M0. purified E. coli Lon protease, fluorescence polarization. inhibition, % at 7.94 µM. hit rate 0.42% among 360,000. AID 602123; in the data active = inhibition above about 13%, passing the limit was not always enough;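 note: 0% = enzyme with probe and DMSO and 100% = no enzyme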
# Rin1 Abl inh: human Rin1-Abl interaction inhibition | P00519+Q13671 | TR-FRET Rin1/Abl binding, biochemical | inhibition, % at 7.35 µM | hit rate 0.4% among 360,000 | AID 588664; in the data active = inhibition above about 5%, passing the limit was not always enough
# E coli Lon conf: E. coli Lon inhibition confirmation; shares compounds with eLon inh; purified E. coli Lon, fluorescence polarization; inhibition, % at 7.94 µM; hit rate 31% among 1,400; in the data active = inhibition above about 16%;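 note: 0% = enzyme with probe and DMSO and 100% = no enzyme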
# An asterisk follows results filed as active; nt = no result given; + = active, no number. Compounds with a hit are over-represented: about 1.3% of the library has one in this group of screens.
SMILES,IDE act,PKA-R2B act,IDE inh,PKA-R1A activ,eLon inh,Rin1 Abl inh,E coli Lon conf
CCC(/C=C1\Sc2ccc(OC)cc2N1CC)=C\c1sc2ccc(OC)cc2[n+]1CCCS(=O)(=O)[O-],1,-6,3,-5,-13,0,nt
COc1ccc(C(=O)NCc2nnc(SCC(=O)N3CCCC3)o2)cc1OC,6,2,3,2,-5,1,nt
N#Cc1c(NCc2ccccc2)ccnc1NCc1cccnc1,-4,-17,5,-9,17*,-1,-54
O=C1/C(=C\c2cccc(O)c2)SC(=S)N1Cc1ccccc1,5,-1,3,-3,8,0,nt
COc1cc(C(CC(=O)N2CCCC2)c2c(OC)cc(OC)c3ccc(=O)oc23)cc(OC)c1OC (stereo unspecified),-1,-21,4,-3,37*,0,14
COc1cc(/C=C2\SC(=S)N(NS(=O)(=O)c3ccc(C)cc3)C2=O)cc(OC)c1OC,0,2,0,-1,3,-3,nt
CNc1c2cccc(C)c2nc2c(C(=O)NCCN(C)C)cccc12,1,-16,nt,-11,178*,-13,195*
CCC1(c2ccccc2)NC(=O)N(CC(=O)Nc2cc(Cl)ccc2N2CCOCC2)C1=O (stereo unspecified),8,-5,9,-8,17*,0,-14
CN1CCc2cc3c(c4c2[C@H]1[C@H](O)c1ccccc1-4)OCO3,6,6,2,2,59*,-10,27*
CCc1ccc(NC2=NCC(=O)N2c2ccc3c(c2)OCCO3)cc1,-2,-3,-1,0,-5,0,nt
CCC(=O)NC(c1cccs1)c1ccc2cccnc2c1O (stereo unspecified),3,-16,-4,2,21*,9.8*,1
CS(=O)(=O)N(CC(=O)Nc1ccccc1C(=O)N1CCCC1)c1ccccc1Br,2,-3,2,-7,6,1,nt
O=C(CSc1ncnc2c1sc1ccccc12)Nc1ccc(Br)cc1,3,3,-1,-8,4,-162,nt
COc1ccc(OC)c(NC(=O)Cc2nn(C)c(=O)c3ccccc23)c1,-1,-2,-3,-9,16*,-2,-2
O=C(c1cc(COc2ccc(F)cc2Cl)on1)N1CCCCC1c1cccnc1 (stereo unspecified),1,-11,4,-11,2,6,nt
CCN(CC)S(=O)(=O)c1cccc(C(=O)N/N=C2\CCCC(=O)C2)c1,6,-1,0,-2,87*,1,-27
COc1ccc(-c2onc3ccc(Br)cc23)cc1,0,-5,3,-2,39*,-1,86*
CN=Cc1cc(-c2ccccc2)sc1O,-3,0,4,2,-10,-6,nt
N#Cc1c2c(c(=S)n(-c3ccccc3)c1N)CCCC2,-3,-4,5,13,34*,-1,23*
Cc1ccc(S(=O)(=O)N2CCc3cc4c(cc3C2C)OCCCO4)cc1 (stereo unspecified),-14,-3,-8,5,18*,4,2
O=C(C1CCN(S(=O)(=O)c2c(Cl)cccc2Cl)CC1)N1CCCCCCC1,-1,-9,-1,-13,18*,3,-4
Cc1cc(C)n2nc(-c3ccccc3)c(-c3ccccc3)c2n1,-1,2,8,0,0,0,nt
CS(=O)(=O)N1N=C(c2ccc(Br)cc2)CC1c1cccs1 (stereo unspecified),-3,1,5,10,-4,-1,nt
COc1ccc(NS(=O)(=O)c2ccc(F)c(Cl)c2)cn1,1,-14,4,-1,58*,0,-11
CCOC(=O)C(C)N1C(=O)S/C(=C\c2ccc(-c3ccccc3C(=O)O)o2)C1=O (stereo unspecified),4,1,-1,3,-19,-2,nt
SMILES,IDE act,PKA-R2B act,IDE inh,PKA-R1A activ,eLon inh,Rin1 Abl inh,E coli Lon conf
COc1cc(O)cc2cc3c(c(O)c12)C(=O)CC(C)(O)O3 (stereo unspecified),3,-2,4,-16,18*,-2,24*
N#Cc1c(F)cccc1NCc1cccnc1,-1,-5,0,8,-4,2,nt
COc1ccc(N)cc1-n1c(C)ccc1C,9,2,1,-5,52*,-6,18*
Cc1ccc(C(=O)N2CCCN(c3nc4cc5c(cc4cc3C#N)OCO5)CC2)cc1,5,8,8,-12,73*,-2,5
CCCCN(C(=O)c1ccc([N+](=O)[O-])o1)c1c(N)n(CC(C)C)c(=O)[nH]c1=O,7,-7,-2,7,40*,0,29*
COc1cc(C2Nc3cccc4cccc(c34)N2)cc(OC)c1OC(C)=O,0,-5,-8,-10,5,2,nt
CCCCOC(=O)C1=C(C)N(C)C(=O)NC1c1cc2c(cc1Br)OCO2 (stereo unspecified),nt,0,nt,-5,4,-2,nt
O=C(c1cc(COc2ccc(F)cc2F)on1)N1C[C@H]2CC[C@H]1C2,-2,0,-2,15,24*,2,-6
CCOC(=O)CSc1nnc(COc2ccc3ccccc3c2)o1,1,7,nt,2,1,-1,nt
O=S(=O)(Nc1ccccn1)c1ccc(-n2cccn2)cc1,4,1,2,-3,12,1,nt
CCOc1ccc(NC(=O)CC2C(=O)Nc3ccccc3N2C(=O)c2ccccc2)cc1 (stereo unspecified),2,2,-2,9,15*,1,0
COCCn1c(SCC(=O)c2cc(C)n(C)c2C)nc2ccccc2c1=O,5,5,1,-8,15*,-1,4
CN(C)S(=O)(=O)c1ccc(Cl)c(C(=O)NNC(=O)Cc2nc3ccccc3n2C)c1,2,-3,-4,2,+,1,3
O=C(NCCc1ccc(F)cc1)c1ccncc1,1,-3,1,-2,19*,-1,-11
O=C(Nc1cccc(S(=O)(=O)N2CCCCC2)c1)C1CC(=O)N(c2ccc3c(c2)OCCO3)C1 (stereo unspecified),1,2,2,-12,5,1,nt
Cc1ccc(C(=O)NCCN(C)C)c(C)c1,2,-3,-8,-9,-3,-1,nt
CCOc1ccccc1NC(=O)C1CCCCN1S(=O)(=O)c1ccc(F)cc1 (stereo unspecified),4,7,-2,5,-3,-2,nt
Cc1ccc(NC(=O)COC(=O)CCc2c[nH]c(=O)[nH]2)cc1,0,-10,-1,-7,31*,3,52*
